Compounds with a hit are over-represented: about 1.4% of the library has one in this group of screens.
S-ASM inh – Inhibitors of Secretory Acid Sphingomyelinase (S-ASM): qHTS | Sphingomyelin phosphodiesterase (Homo sapiens), P17405 | placental ASM, HMU-PC fluorogenic substrate, 60 min | Potency, µM (titrated, usually from 57.5 µM), for the others: top-dose activity change, negative = inhibition, actives largely listed as inhibitors | actives 0.006% (n = 340,000); further: potency means the concentration at half of the fitted maximal effect
Target sequence (P17405 47-631 limits assumed): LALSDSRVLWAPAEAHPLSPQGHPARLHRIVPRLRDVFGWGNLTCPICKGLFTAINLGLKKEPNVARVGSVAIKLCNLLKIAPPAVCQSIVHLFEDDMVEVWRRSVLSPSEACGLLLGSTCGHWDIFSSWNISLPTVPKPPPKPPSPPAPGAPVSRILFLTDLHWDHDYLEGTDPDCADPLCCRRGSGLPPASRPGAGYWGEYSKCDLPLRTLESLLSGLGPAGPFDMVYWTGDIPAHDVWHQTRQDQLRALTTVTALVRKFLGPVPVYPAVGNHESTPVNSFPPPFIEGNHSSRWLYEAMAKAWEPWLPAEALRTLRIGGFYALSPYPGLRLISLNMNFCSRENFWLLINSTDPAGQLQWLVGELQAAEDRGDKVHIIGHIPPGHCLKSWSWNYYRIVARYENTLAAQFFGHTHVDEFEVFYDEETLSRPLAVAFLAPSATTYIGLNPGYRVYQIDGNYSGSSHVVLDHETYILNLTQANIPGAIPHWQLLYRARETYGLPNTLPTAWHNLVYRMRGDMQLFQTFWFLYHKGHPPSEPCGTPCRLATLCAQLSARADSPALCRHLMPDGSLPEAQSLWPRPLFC
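HMU-PC0 cleavage (9 uM final) by human placental ASM, 60 min at 37 °C following 10 min compound exposure at RT; stopped at pH 10, fluorescence Ex 386/Em 447 nm.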
PINK1 expr mod – A Quantitative High throughput Screen to Identify Chemical Modulators of PINK1 Expression | PINK1 immunofluorescence, high-content cytometry, 24 h | Potency, µM (top dose mostly 76.6 µM), inactives show top-dose activation (PINK1 increase), actives largely listed as activators | actives 0.2% (n = 410,000); active means well fitted activation curve with a large enough effect; inconclusive means small, poorly fitted or top-dose-only effect; cell line not stated here; further: potency means the concentration at half of the fitted maximal effect; % of control where 0% means no effect; nearly all actives have a fitted effect of over 65% in size
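Stable cell line treated 24 h with compounds at 5 concentrations (CCCP controls), then fixed and immunostained for PINK1 plus nuclear and cell stains; PINK1 immunofluorescence quantified by laser-scanning microplate cytometry.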
ALOX12 inh – Primary qHTS assay for inhibitors of human arachidonate 12S-lipoxygenase (ALOX12): Round 2; Polyunsaturated fatty acid lipoxygenase ALOX12 (Homo sapiens), P18054; purified 12hLO, xylenol orange hydroperoxide absorbance; Potency, µM (doses to about 108 µM), for the others: at the top dose activity change, negative = inhibition, hits mostly inhibitors; actives 1.1% (n = 580,000); further: potency means the concentration at half of the fitted maximal effect; on the % scale 0 is the no-effect control and ±100 the full control effect
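Purified human 12hLO at 150 nM in 25 mM Hepes, 0.01% Triton X-100, pH 7.0, preincubated 15 min at room temperature with compound. Reaction started with 40 uM arachidonic acid, 30 min at room temperature. Hydroperoxide measured by Fe-xylenol orange, 573/405 nm absorbance ratio.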
MmCpn inh – Inhibitors of TCP-1 ring complex (TRiC) of Methanococcus maripaludis (MmCpn): qHTS. Chaperonin Mm-Cpn (Methanococcus maripaludis). Potency, µM (highest dose often 76.9 µM), for inactives: at the highest dose activity, negative = inhibition, actives largely listed as inhibitors. AID 504842, 2011. purified Mm-Cpn ATPase, ADP Transcreener TR-FRET. actives 0.031% (n = 330,000); further: potency means the concentration at half of the fitted maximal effect; on the % scale 0 is the no-effect control and ±100 the full control effect; nearly all actives have a fitted effect of over 80% in size
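Purified archaeal chaperonin (25 nM final) was preincubated with compound for 10 min at 37°C, then ATP (10 uM final) was added for 30 min at 37°C in Tris pH 7.4/KCl/MgCl2/DTT buffer. ADP was quantified by HTRF Transcreener TR-FRET.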
p53 reactivator – qHTS assay for re-activators of p53 using a Luc reporter; AID 504706, 2011; actives 0.063% (n = 320,000); H1299 p53-A138V BP100-luciferase reporter, luminescence, 24 h; Potency, µM (doses to about 92.2 µM), for inactives: at the top dose activity change, positive = activation, most hits filed as activators; further: potency means the concentration at half of the fitted maximal effect; % of control where 0% means no effect; nearly all actives have a fitted effect of over 45% in size
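p53-null H1299 cells stably carrying temperature-sensitive p53-A138V and a BP100-luciferase reporter were pinned with compounds (4-point, 1:5 series) and held 24 hrs at 37 deg C. Luminescence was read 10 min after detection reagent.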
CCT modulator – High-Throughput Screening for Modulators of Cytosolic Chaperonin Activity; activity change, % (no concentration beside the values), hits read low; actives 0.3% (n = 360,000); purified chaperonin ATPase assay, HTRF ADP detection, 30 min; in the data active means activity change below about -30%; further: on the % scale 0 is the no-effect control and ±100 the full control effect
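Nucleotide hydrolysis assay: TRiC at 20–40 nM final (set by batch activity) with 10 uM ATP, 30 min at 37 °C, in presence of 76 uM compound. Detection by competitive ADP HTRF, 30 min ambient.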
Starred values were filed as active, the others as inactive; ? = inconclusive; · = not tested or not shown; [ ] = remark or other dose. Unless noted, the call rests on the fitted dose curve; in most records, active means well fitted curve in the direction sought with a large enough effect; inconclusive means small, poorly fitted or top-dose-only effect, or another doubt; inactive means no such curve, though single readings can be large; an effect the other way counts as inactive or inconclusive.

SMILES | S-ASM inh | PINK1 expr mod | ALOX12 inh | MmCpn inh | p53 reactivator | CCT modulator
CN(Cc1cccs1)C(=O)c1cccc(C#N)c1 | · | · | -54% | · | · | ·
CCc1nn2c(C)c(C(=O)Nc3ccc(F)cc3)nnc2c1-c1ccc(OC)cc1 | · | · | 0% | · | · | ·
CCN(CC)C(=O)c1sc2nc(-c3cccs3)cc(-c3ccc(Cl)cc3)c2c1N | -1% | 0% | -16% | -1% | 4% | 0
CC1CCN(C(=O)c2nn(C)c(=O)c3ccccc23)c2ccccc2S1 (centres undefined) | · | · | -8% | · | · | ·
CCOc1ccc(C2CCCN2C(=O)c2csc(-c3ccsc3)n2)cc1 (centres undefined) | · | · | -13% | · | · | ·
CCn1c2c(c(=O)n1-c1ccccc1)CCN(CCCc1ccccc1)C2 | · | · | 28µM* | · | · | ·
O=S(=O)(c1ccc2c(c1)OCCO2)N1CCC(c2nc3ccccc3s2)CC1 | -1% | 11µM* | 2% | 1% | 3% | -1
Cc1cccc(NC(=S)/N=C(\N)Nc2nc(C)c3cc(C)ccc3n2)c1 | 2% | 2% | 40µM* | 1% | 9% | -4
CC1(C)CC(=O)C2=C(C1)c1c(ccc3ccccc13)NC2c1cc([N+](=O)[O-])cc([N+](=O)[O-])c1O (centres undefined) | 6% | 1% | 40µM* | 1% | 5% | 0
CCCCCCC1C(C#N)=C(N)OC2=C1C(=O)CCC2 (centres undefined) | 2% | 0% | 32µM* | 0% | -7% | 2
CCONC(=O)CSCc1ccc(C)cc1 | · | · | 19% | · | · | ·
COc1ccc(CNC(=O)CCC2N=C3c4ccccc4N=C(SCC(=O)NCC4CCCO4)N3C2=O)cc1 (centres undefined) | 36% | 7% | 0% | 1% | 5% | -1
CCN(CC)S(=O)(=O)c1ccc(-c2nc(C#N)c(N(C)Cc3ccccc3)o2)cc1 | · | · | 4% | · | · | ·
CCN(CC)S(=O)(=O)c1ccc(Cl)c(NC(=S)NC(=O)C2CCCC2)c1 | -5% | ? | 16µM* | 0% | -5% | -2
O=C(COc1ccc(Cl)cc1)Nc1nc(-c2ccc(S(=O)(=O)N3CCOCC3)cc2)cs1 | -2% | ? | -2% | 45µM* | -3% | -1
CC(C)(C)N=Cc1cc(Br)ccc1O | · | · | 56µM* | · | · | ·
COC(=O)c1sccc1S(=O)(=O)Oc1ccc2c(C(F)(F)F)cc(=O)oc2c1 | · | · | 16% | · | · | ·
O=S1(=O)CCC(N=Cc2cc(Br)ccc2O)C1 (centres undefined) | 4% | -2% | 28µM* | 1% | 16% | 0
Cc1ccc(-c2cc(C(=O)Nc3ccc(S(=O)(=O)Nc4onc(C)c4C)cc3)c3ccccc3n2)cc1 | 11% | 0% | 35µM* | 2% | -3% | -1
Cc1ccsc1C(=O)NC(CC(=O)O)c1cccs1 (centres undefined) | · | · | 36% | · | · | ·
CC(Sc1nc2ccccc2[nH]1)C(=O)NC(N)=O (centres undefined) | · | · | -4% | · | · | ·
CCOC(=O)C1=C(C)C(c2cccc(Oc3ccccc3)c2)NC(=S)N1 (centres undefined) | -2% | 2% | 40µM* | -5% | -6% | 0
COc1ccccc1Cn1[nH]nnc1=S | 1% | 0% | 22µM* | -1% | -4% | -1
COc1ccc(N/C=C\C(=O)c2ccc(Br)cc2)cc1OC | -7% | 40µM* | 4% | -3% | 14% | -1
CC(=O)Nc1ccc(C)c(NC(=O)C2(c3cccc(Br)c3)CC2)c1 | · | · | -26% | · | · | ·
COc1ccc(C(=O)C(C)OC(=O)c2ccc(OCC3CCCO3)cc2)cc1 (centres undefined) | · | · | -5% | · | · | ·
FC(F)(F)c1ccccc1-c1cncnc1Nc1ccccc1 | · | 1% | 25µM* | · | · | ·

Source: PubChem BioAssay (National Center for Advancing Translational Sciences (NCATS))
